# TTR transcr act = TTR transcription activators in neuroblastoma reporter cells, primary screen, cell-based, luminescence, SH-SY5Y, TTR promoter Gaussia luciferase. 92,000 tested, 1.3% active. activation, % at 16.7 µM. 100% = recombinant luciferase protein wells. AID 1117267, 2014;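 active means activation above the mean of all tested compounds plus 3 SD, cut at about 9.5% in these data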;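 further: cells exposed to compounds for one day before reading; 0% = median of all test compound wells on the plate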
# HuH7 TTR inh = TTR promoter reporter inhibitors in hepatoma cells, counter-screen for TTR transcription activator project, cell-based, luminescence, HuH7 hepatoma | HuH7 TTR promoter-Gaussia luciferase reporter | inhibition, % at 16.7 µM | shares compounds with TTR transcr act | 1,100 tested, 4% active;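 active means average inhibition above the solvent-only control wells' mean plus 3 SD, cut at about 15% in these data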;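 further: 0% = cells with DMSO only and 100% = cells with inhibitor control FD; inhibitors lower well luminescence so higher value means more inhibition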
# TTR up confirm = TTR transcription activators, retest, confirmation, cell-based, luminescence, SH-SY5Y, triplicate | shares compounds with TTR transcr act | SHSY5Y TTR promoter Gaussia luciferase; 100% = purified Lucia enzyme wells, no cells | activation, % at 16.7 µM | 1,100 tested, under 10 active;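 active means mean activation above a set limit taken from the earlier primary screen, cut at about 11% in these data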;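 further: 0% = DMSO-treated cells and 100% = recombinant Lucia luciferase without cells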
# * = called active by the depositor. This is one part of a sample in which hits are shown more often than they occur.
SMILES,TTR transcr act,others
CC(C)(C)OC(=O)N1CCC(N[C@@H](Cc2ccccc2)C(=O)NCCc2c[nH]c3ccccc23)(C(=O)NC2CCCCC2)CC1,2,
COC(=O)[C@]12CCCCC=C1N(Cc1ccc(OC)cc1)C(=O)[C@@H]2CC(=O)N1CCCC1,2,
COc1ccc(CN2C(=O)CCCC2(C)c2nnnn2-c2c(C)cccc2C)cc1OC (centres undefined),1,
Cc1nc2sc(C(c3ccccc3)N3CC(C)OC(C)C3)c(O)n2n1 (centres undefined),-1,
CC(OC(=O)CN1C(=O)c2ccccc2C1=O)C(=O)NC1CCCCC1 (centres undefined),14*,HuH7 TTR inh=-12;TTR up confirm=0
O=C(CN1CCN(S(=O)(=O)c2ccccc2F)CC1)N1CCc2ccccc2C1,2,
C=CCN1C(=O)c2ccc(C(=O)N3CCN(S(=O)(=O)c4ccccc4Br)CC3)cc2C1=O,-1,
CN(Cc1ccccc1)C(=O)c1[nH]cnc1C(=O)NCC(=O)OC(C)(C)C,11*,HuH7 TTR inh=-16;TTR up confirm=22*
COc1ccc(-c2cc3ccccc3oc2=O)cc1NC(=O)c1cccnc1,-2,
COc1ccc(/C=N/Nc2ccccc2)cc1Cn1nc(C)c([N+](=O)[O-])c1C,13*,HuH7 TTR inh=-16;TTR up confirm=0
COc1cccc(C2c3c(ncn(-c4ccccc4)c3=N)Oc3ccc4ccccc4c32)c1OC (centres undefined),2,
O=C(CCCCCCCCC(=O)N/N=C/c1ccco1)N/N=C/c1ccco1,1,
Cn1c(NC(=O)c2ccc(C(C)(C)C)cc2)cc(=O)n(C)c1=O,0,
O=C(NC1CCCC1)c1ccc(CS(=O)Cc2ccccc2Cl)o1 (centres undefined),2,
CC(C)CNC(=O)OCc1cn(Cc2ccc(Cl)cc2)nn1,2,
c1ccc(SCc2nc3ccccc3[nH]2)nc1,14*,HuH7 TTR inh=-23;TTR up confirm=1
CCCC1CCC2(CCCN2CCOC(=S)Nc2ccccc2Br)CC1 (centres undefined),7,
COc1ccc(OC)c(CN2C(=O)CCCC2(C)c2nnnn2C2CCCC2)c1 (centres undefined),0,
CCC[C@H]1[C@@H](OC(=O)NC(CC)CC)CC[C@@]23CCCN2C(=O)CCC[C@@H]13,1,
Cc1ccc(NC(=O)[C@@H]2CCCN2S(=O)(=O)c2cccc3cccnc23)c(C)c1,1,
C=CCN1C/C(=C/c2ccccc2)N2C(=O)CC(c3ccccc3)N=C12 (centres undefined),11*,HuH7 TTR inh=-18;TTR up confirm=1
CC(C)(C)NC(=O)NC(=O)CSc1nnc2ccccn12,0,
O=[N+]([O-])c1cccc(-c2noc(-c3ccco3)n2)c1,12*,HuH7 TTR inh=15*;TTR up confirm=-1
CC(=O)Nc1cccc(C(=O)N(CCc2ccccc2)Cc2ccccc2)c1,-2,
O=C(NC1CCCCN(Cc2ccc(Cl)cc2)C1=O)c1ccc(COc2ccccc2)cc1 (centres undefined),2,
SMILES,TTR transcr act,others
O=C(O)CC/C(=N/NC(=O)c1cccs1)c1ccccc1,-1,
COc1ccc(C2/C(=C(/O)c3ccc(F)cc3)C(=O)C(=O)N2CCCN(C)C)cc1 (centres undefined),12*,HuH7 TTR inh=-11;TTR up confirm=1
CCOC(=O)Cn1c(=O)oc2cc(S(=O)(=O)N(CCN(C)C)Cc3ccccc3)ccc21,0,
CC(C)C(=O)NC(=S)Nc1ccccc1C(=O)NC1CCCCC1,3,
O=C(C1CC12CCCC2)N1CCC(CO)(Cc2ccccc2Cl)CC1 (centres undefined),13*,HuH7 TTR inh=6;TTR up confirm=-1
COc1ccc(S(=O)(=O)N(C)C[C@@H]2Oc3ccc(NS(C)(=O)=O)cc3C(=O)N([C@@H](C)CO)C[C@H]2C)cc1,-1,
COc1ccc([C@H]2N[C@]3(CCCN(Cc4cccn4C)C3=O)[C@H]3C(=O)N(C)C(=O)[C@@H]23)cc1,0,
O=S(=O)(c1ccccc1)C1CC1(c1ccccc1)c1ccccc1 (centres undefined),14*,HuH7 TTR inh=-3;TTR up confirm=0
CC(=O)Oc1cc2c(cc1Cl)C(c1cccs1)CC1(CC(C)(C)NC(=S)N1)O2 (centres undefined),-2,
Cc1ccc(C(=O)NCCC(=O)Nc2ccccc2C)cc1,-1,
O=c1[nH]c2cc3c(cc2cc1C(c1nnnn1Cc1ccccc1)N1CCCc2ccccc21)OCO3 (centres undefined),0,
CC(/C=N/NC(=O)Cn1nccc1C)=C\c1ccc(C(C)C)cc1,-1,
COC(=O)[C@]12C[C@H](CC(=O)N3CCCC3)C(=O)N(Cc3ccco3)C1=C[C@H](C1CCCC1)O[C@@H]2C,2,
FC(F)(F)c1cccc(N2CCN(C(=S)Nc3nccc4ccccc34)CC2)c1,4,
CC(C)(C)C(=O)NNC(=O)c1cc(C(C)(C)C)nn1Cc1ccccc1,0,
Cc1ccc(CNC2CCC23CCC(c2ccccc2)CC3)o1 (centres undefined),-1,
COC(=O)C[C@@H]1CC[C@H]2[C@@H](COc3ccc(NC(=O)Nc4ccccc4Cl)cc3C(=O)N2C)O1,0,
COc1ccc(/C=N/N2CCN(C)CC2)c(OC)c1OC,4,
CC(C)(C)c1nnc(NS(=O)(=O)c2cc(Cl)ccc2Cl)s1,2,
CC(C)(N[C@@H](Cc1ccccc1)C(=O)NCCCc1ccccc1)C(=O)NCc1ccccc1,1,
CC(=O)N/C(=C\c1ccccc1)C(=O)N1CCOCC1,-2,
COc1cccc(-c2cc3nc(C)c(C)c(N4CCN(Cc5ccco5)CC4)n3n2)c1,-3,
C[C@H]1C2CC(OC(=O)Nc3ccc4c(c3)OCO4)C(C2)[C@H]2CCCCN21 (some centres undefined),0,
CCOC(=O)[C@]12CCCC3=C1N(CCC3)C(=O)[C@@H](CC(=O)N1CCC(c3ccccc3)CC1)C2,0,
COC(=O)c1cc(OC)c(OC)cc1NC(=S)Nc1cc(Cl)ccc1OC,9,
SMILES,TTR transcr act,others
O=C(NCCCc1ccccc1)[C@H](Cc1c[nH]c2ccccc12)NC1(C(=O)NCCc2c[nH]c3ccccc23)CCOCC1,-2,
CC(C)C[C@H](NC(=O)N1CC(=O)Nc2ccccc21)C(=O)N[C@H](Cc1c[nH]c2ccccc12)C(=O)O,2,
Cn1c(=O)[nH]c(=O)c2c1nc(N/N=C/C(Br)=C/c1ccccc1)n2CCO,0,
CCn1nc(NS(=O)(=O)c2ccc(NC(C)=O)cc2)c2cc3ccccc3nc21,0,
CC1(c2nnnn2Cc2ccccc2)CCC(=O)N1CCc1c[nH]c2ccccc12 (centres undefined),-1,
C#CCNC(=O)C[C@@H]1C[C@]2(C(=O)OCC)CCC3=C2N(CCC3)C1=O,-2,
CN1C(=O)C(=O)/C(=C(/O)c2ccc(Br)cc2)C1c1ccc(F)cc1 (centres undefined),0,
COc1cccc(C(=O)COc2ccccc2N2C(=O)C3C4C=CC(C4)C3C2=O)c1 (centres undefined),-1,
CN(C)C(CNC(=O)Cc1cccc(C(F)(F)F)c1)c1ccccc1 (centres undefined),15*,HuH7 TTR inh=-12;TTR up confirm=0
C=CCN1C(=O)[C@@H](CC(=O)N2CCCC2)[C@]2(C(=O)OC)CCCCC=C12,2,
COc1ccc(NC(=O)CCc2nc(-c3ccccc3F)no2)cc1,9.9*,HuH7 TTR inh=-17;TTR up confirm=0
CCN=C1SC(C(=O)Nc2cccc(C)c2)CC(=O)N1CC (centres undefined),3,
O=C(CN1C(=O)N/C(=C\c2ccccc2OCc2ccc(C(=O)O)cc2)C1=O)Nc1ccc(F)cc1,-2,

# Source: PubChem (The Scripps Research Institute Molecular Screening Center)
